TDP1 cell noCPT: qHTS for Inhibitors of human tyrosyl-DNA phosphodiesterase 1 (TDP1): qHTS in cells in absence of CPT | Potency, µM (titrated, usually from 46.2 µM), most hits filed as inhibitors | DT40 Tdp1-/- hTDP1 cells, no CPT, ATP luminescence, 48 h | 420,000 tested, 15% active; further: nearly all actives have a fitted effect of over 55% in size
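Cells were dispensed at 400 per well, compounds added by pin tool, plates incubated ≥48 hr at 37 °C, then CellTiter-Glo added for 30 min at room temperature before luminescence reading. Line: DT40 Tdp1-/- complemented with hTDP1; camptothecin omitted.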
HT1080NT lethal: qHTS for induction of synthetic lethality in tumor cells producing 2HG: qHTS for the HT-1080-NT fibrosarcoma cell line; HT-1080-NT fibrosarcoma viability, CellTiter-Glo ATP luminescence, 48 h; Potency, µM (series often up to 46.1 µM), hits mostly cytotoxic; 360,000 tested, 1.6% active; AID 686970, 2013;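 further: NT is the 2HG producing partner of a matched IDH1 knockdown line; nearly all actives have a fitted effect of over 55% in size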
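Viability by CellTiter-Glo luminescence after 48 h compound exposure at 37C of HT-1080-NT cells (750/well, RPMI, 5% FBS). % activity scaled between DMSO wells and medium-only wells, then curve-fitted and categorized by curve class.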
HT1080 IDH1KD tx: qHTS for induction of synthetic lethality in tumor cells producing 2HG: qHTS for the HT-1080-IDH1KD cell line; HT-1080 IDH1 knockdown viability, ATP luminescence, 48 h; Potency, µM (series often up to 46.1 µM), actives largely listed as cytotoxic; 360,000 tested, 2% active
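Viability of IDH1-knockdown HT-1080 fibrosarcoma cells was assessed by CellTiter-Glo after 48 h at 37 °C with titrated compound; concentration-effect curves were classified by fit quality and response size.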
TDP1 cell CPT: qHTS for Inhibitors of human tyrosyl-DNA phosphodiesterase 1 (TDP1): qHTS in cells in presence of CPT. Potency, µM (highest dose often 46.2 µM), actives largely listed as inhibitors. chicken DT40 Tdp1-/-;hTDP1 cells + 20 nM CPT, ATP luminescence, 48 h. 420,000 tested, 12% active; further: nearly all actives have a fitted effect of over 55% in size
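Chicken DT40 Tdp1-/- cells stably complemented with human TDP1 were seeded at 400 cells/well in medium containing 20 nM camptothecin, exposed to pin-transferred compounds, and grown at 37 °C for at least 48 hr. Viability was read as ATP luminescence.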
KB-V1 MDR tox: qHTS assay for MDR1-selective chemotherapeutics: Primary screen using the drug-selected MDR subline cells KB-V1 | KB-V1 MDR cells viability, CellTiter-Glo, 72 h | AID 1347076, 2019 | 400,000 tested, 3.4% active | Potency, µM (series often up to 46.1 µM), usual class: cytotoxic; further: nearly all actives have a fitted effect of over 60% in size
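Compound-treated KB-V1 multidrug-resistant cells, 72 h, 37 degrees C; viability by CellTiter-Glo. Fitted qHTS curves give the values.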
KB-3-1 cytotox: qHTS assay for MDR1-selective chemotherapeutics: Primary screen using the parental adenocarcinoma cell KB-3-1 | KB-3-1 viability, CellTiter-Glo ATP luminescence, 72 h | Potency, µM (series often up to 46.1 µM), actives largely listed as cytotoxic | 400,000 tested, 1.4% active; further: nearly all actives have a fitted effect of over 60% in size
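KB-3-1 cells, DMEM (no phenol red) + 10% FBS; compound by pin transfer, 72 h, 37 °C. Readout: CellTiter-Glo luminescence after 10 min. Data normalized, curve-fitted.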
Hits are given with their value; – = inactive; ? = inconclusive; · = no result shown; [ ] = another dose, or the depositor's remark. In the library only some 19% were active in any assay of this set; here they are far more common. The call rests on the fitted dose curve; in most records, active means well fitted curve in the direction sought with a large enough effect; inconclusive means small, poorly fitted or top-dose-only effect, or another doubt; inactive means no such curve, though single readings can be large; an effect the other way counts as inactive or inconclusive.

SMILES | TDP1 cell noCPT | HT1080NT lethal | HT1080 IDH1KD tx | TDP1 cell CPT | KB-V1 MDR tox | KB-3-1 cytotox
Cc1nc(SCC(=O)Nc2cc(C(N)=O)cc(C(N)=O)c2)c2c(C)c(C)sc2n1 | – | – | – | – | – | –
CCOC(=O)c1c(C)sc(-c2c(-c3ccc4c(c3)OCCO4)[nH]c3c2c(=O)n(C)c(=O)n3C)c1O | 18µM | · | · | 18µM | – | –
Cc1ccccc1CNC(=O)C(=O)NCC(c1ccc2c(c1)OCO2)N1CCOCC1 (configuration not stated) | – | · | · | – | – | –
Fc1ccccc1N1CCN(Cc2cc(-c3ccccc3)on2)CC1 | – | – | – | – | – | ?
Cc1cccc(-n2c(N)cc(=O)nc2SCC(=O)Nc2ccc(F)cc2)c1C | – | · | · | – | – | ?
CCOc1ccc(CNC(=O)CCn2nc(C)c3c(C)n(-c4ccccc4)nc3c2=O)cc1 | – | · | · | – | – | –
COc1ccc(C2/C=C\CN(S(=O)(=O)c3ccc(C)cc3)CC(=O)N2Cc2ccc(F)cc2)cc1 (configuration not stated) | 18µM | – | – | ? | – | –
COc1ccccc1CCC(=O)OCC(=O)Nc1ccc(C(N)=O)cc1 | – | – | – | 15µM | – | –
COc1ccc(S(=O)(=O)N2CCOCC2)cc1NC(=O)CN1CCCc2ccccc21 | ? | – | – | ? | ? | –
Cc1sc2ncnc(N3CCC(C(=O)Nc4ccc(Cl)cc4Cl)CC3)c2c1C | 18µM | – | – | ? | – | –
COc1ccc(CNc2ncc(-c3ccccc3)n2C)cc1 | ? | – | – | – | – | –
COc1ccc([N+](=O)[O-])cc1NC(=O)COC(=O)C12CC3CC(CC(O)(C3)C1)C2 | ? | – | – | – | – | –
COc1ccc(OC)c(CNC(=O)Cc2ccc(NC(=O)N3CCCCc4ccccc43)cc2)c1 | 9.2µM | · | · | 11.6µM | – | –
Cc1ccc(-c2c(C)cc3oc(=O)cc(-c4ccccc4)c3c2C)cc1 | 23.1µM | – | – | ? | – | –
O=C(CCc1nc(-c2ccccc2Cl)no1)NC1CCCCC1 | 21µM | – | – | ? | – | –
COc1ccccc1OCCNC(=O)c1ccc2c(c1)CCC2 | ? | – | – | – | ? | –
COc1cc(CN2CC(=O)N(c3ccc(C)c(Cl)c3)C2=S)cc(OC)c1OC | 20.6µM | ? | – | ? | ? | –
COc1cc2c(cc1OC)C1C(=O)c3c(O)cc4c(c3OC1CO2)C=CC(C)(C)O4 (configuration not stated) | 0.41µM | · | · | 0.65µM | · | ·
C/C(=N/NC(=O)c1cc2ccccc2cc1O)c1ccco1 | 13µM | ? | ? | 25.9µM | ? | ?
O=C1c2ccccc2C(=O)c2c1ncn2-c1ccccc1 | 5.2µM | ? | – | 5.8µM | 21µM | ?
COc1cc(C(=O)NC2CCN(C)CC2)ccc1Nc1ncc2c(n1)N(Cc1ccccc1)CCC(=O)N2C | 5.2µM | 21µM | ? | 3.7µM | ? | ?
CN(C)N1C(N)=C(C#N)C(c2cccnc2)C2=C1CCCC2=O (configuration not stated) | – | – | – | – | – | –
CCN(C[C@H]1N[C@@](C)(C(=O)OC)[C@H]2C(=O)N(Cc3ccccc3)C(=O)[C@@H]12)C(=O)Nc1ccc(Cl)cc1 | ? | – | – | ? | – | –
Cc1ccc(CN2CCC(c3nc4ccc(Cl)cc4[nH]3)CC2)cc1 | 16µM | ? | –[9.24 µM] | 16µM | ? | –
FC(F)(F)c1cnc(NNC(=S)Nc2ccccc2Cl)c(Cl)c1 | 18µM | ? | ? | ? | ? | 16µM
CC(C)N1CCC(=NNc2ccc(S(=O)(=O)N3CCOCC3)cc2[N+](=O)[O-])CC1 | ? | – | – | – | ? | –
O=C(NCCN1CCC(n2c(=O)[nH]c3ccccc32)CC1)c1ccc(F)cc1F | – | – | – | – | ? | –

Bioassay records deposited in PubChem by National Center for Advancing Translational Sciences (NCATS).
